We go through 2 sequences from paper PMC7862700, “An all-to-all approach to the identification of sequence-specific readers for epigenetic DNA modifications on cytosine”.

What all share (assay): DAPPL (digital affinity profiling via proximity ligation, sequencing); 10 mM Tris-HCl pH 7.5, 50 mM NaCl, 1 mM DTT, 4% glycerol, room temperature, 30 min; GST-TFs on glutathione beads, 16-mer random dsDNA library, 0.1% formaldehyde crosslink after washing; high values mean tight binding
Common to all, as to conditions: protein: recombinant; tags: N-terminal GST; dsDNA, one strand shown

In one assay the target is T1, FLI1 (Homo sapiens, UniProt Q01543 1-452).
T1 sequence: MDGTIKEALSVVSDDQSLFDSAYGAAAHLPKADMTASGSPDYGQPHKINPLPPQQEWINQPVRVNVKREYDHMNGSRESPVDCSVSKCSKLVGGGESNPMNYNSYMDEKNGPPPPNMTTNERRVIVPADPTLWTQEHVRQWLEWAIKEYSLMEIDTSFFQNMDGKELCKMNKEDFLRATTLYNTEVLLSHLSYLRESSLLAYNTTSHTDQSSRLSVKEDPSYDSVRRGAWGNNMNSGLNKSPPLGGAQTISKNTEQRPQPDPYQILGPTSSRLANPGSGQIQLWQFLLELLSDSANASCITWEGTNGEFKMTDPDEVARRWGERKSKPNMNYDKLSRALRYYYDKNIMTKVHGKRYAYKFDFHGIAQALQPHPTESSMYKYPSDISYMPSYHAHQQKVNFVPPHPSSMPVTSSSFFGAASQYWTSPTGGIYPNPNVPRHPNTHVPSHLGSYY
Put shortly: (§1)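 Binding signal is defined as a hexamer's read frequency for one factor over its frequency for the tag-only sample. To obtain reads, GST-fused human transcription factors were expressed in yeast, captured on glutathione beads, barcoded with DNA and pooled with that sample. Pools met 200 nmole of a 16-mer random double-stranded DNA library in Tris/NaCl/DTT/glycerol buffer for 30 min at room temperature before washing, 0.1% formaldehyde crosslinking, proximity ligation (BsaI/T4 ligase, 1 h, 37 °C), PCR and Illumina NextSeq500 sequencing.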

The target of the next assay is T2, ELK1 (Homo sapiens, UniProt P19419 1-428).
T2 sequence: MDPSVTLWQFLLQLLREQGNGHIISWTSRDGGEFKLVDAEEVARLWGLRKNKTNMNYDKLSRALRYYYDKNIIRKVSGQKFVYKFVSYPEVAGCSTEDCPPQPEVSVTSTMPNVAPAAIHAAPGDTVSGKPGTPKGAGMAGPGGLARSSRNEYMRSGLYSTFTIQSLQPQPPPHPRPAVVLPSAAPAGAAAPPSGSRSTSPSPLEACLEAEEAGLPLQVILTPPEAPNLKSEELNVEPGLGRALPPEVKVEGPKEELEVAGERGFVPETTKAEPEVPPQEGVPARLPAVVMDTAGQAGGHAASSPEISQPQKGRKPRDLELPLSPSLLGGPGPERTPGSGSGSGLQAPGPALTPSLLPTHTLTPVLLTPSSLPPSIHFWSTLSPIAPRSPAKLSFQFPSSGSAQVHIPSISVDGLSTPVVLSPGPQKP
Put shortly:
as §1

A further assay has as its target T3, GABPA (Homo sapiens, UniProt Q06546 1-454).
T3 sequence: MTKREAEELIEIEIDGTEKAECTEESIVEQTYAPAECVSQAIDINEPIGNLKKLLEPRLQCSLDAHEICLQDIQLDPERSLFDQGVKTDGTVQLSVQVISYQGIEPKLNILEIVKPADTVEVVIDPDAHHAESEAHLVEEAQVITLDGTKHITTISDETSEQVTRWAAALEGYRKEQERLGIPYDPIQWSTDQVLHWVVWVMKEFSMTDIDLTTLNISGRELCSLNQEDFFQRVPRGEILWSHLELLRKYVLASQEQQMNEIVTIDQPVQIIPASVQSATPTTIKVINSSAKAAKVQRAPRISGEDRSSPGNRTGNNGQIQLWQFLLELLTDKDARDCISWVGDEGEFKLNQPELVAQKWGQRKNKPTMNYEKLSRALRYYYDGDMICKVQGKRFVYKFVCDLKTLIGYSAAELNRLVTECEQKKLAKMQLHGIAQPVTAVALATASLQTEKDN
Put shortly: as §1

For a further assay, the target named is T4, ERG (Homo sapiens, UniProt P11308 1-479).
T4 sequence: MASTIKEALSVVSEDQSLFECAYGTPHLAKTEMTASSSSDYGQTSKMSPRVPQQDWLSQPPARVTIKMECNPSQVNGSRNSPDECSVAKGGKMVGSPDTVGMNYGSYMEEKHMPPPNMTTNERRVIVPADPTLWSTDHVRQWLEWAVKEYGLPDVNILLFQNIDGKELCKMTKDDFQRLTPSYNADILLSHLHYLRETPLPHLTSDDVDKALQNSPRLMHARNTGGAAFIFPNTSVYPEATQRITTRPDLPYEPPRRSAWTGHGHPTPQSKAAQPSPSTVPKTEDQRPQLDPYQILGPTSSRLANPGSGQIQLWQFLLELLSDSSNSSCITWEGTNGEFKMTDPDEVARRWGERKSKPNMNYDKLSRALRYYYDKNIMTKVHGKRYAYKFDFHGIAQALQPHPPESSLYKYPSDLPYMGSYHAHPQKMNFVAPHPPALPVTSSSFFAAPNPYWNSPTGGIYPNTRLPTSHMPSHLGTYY
Put shortly:
as §1

A further assay has as its target ELF1 (Homo sapiens, UniProt P32519 1-619). Summed up: as §1
A further assay concerns the target T5, EHF (Homo sapiens, UniProt Q9NZC4 1-300).
T5 sequence: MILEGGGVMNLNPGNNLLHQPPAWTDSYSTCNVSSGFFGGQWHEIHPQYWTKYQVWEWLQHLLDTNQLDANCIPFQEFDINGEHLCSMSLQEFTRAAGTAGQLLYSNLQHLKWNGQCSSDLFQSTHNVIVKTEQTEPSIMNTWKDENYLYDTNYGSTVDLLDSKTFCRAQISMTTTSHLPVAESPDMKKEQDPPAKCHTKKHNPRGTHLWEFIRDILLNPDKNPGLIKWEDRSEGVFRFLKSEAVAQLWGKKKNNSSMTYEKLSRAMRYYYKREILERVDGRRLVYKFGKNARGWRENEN
Summed up:
as §1

For another assay, the target named is SPI1 (Homo sapiens, UniProt P17947 1-270). Summed up: as §1
The target of a further assay is SPIB (Homo sapiens, UniProt Q01892 1-262). Summed up:
as §1

A further assay addresses T6, ELK3 (Homo sapiens, UniProt P41970 1-407).
T6 sequence: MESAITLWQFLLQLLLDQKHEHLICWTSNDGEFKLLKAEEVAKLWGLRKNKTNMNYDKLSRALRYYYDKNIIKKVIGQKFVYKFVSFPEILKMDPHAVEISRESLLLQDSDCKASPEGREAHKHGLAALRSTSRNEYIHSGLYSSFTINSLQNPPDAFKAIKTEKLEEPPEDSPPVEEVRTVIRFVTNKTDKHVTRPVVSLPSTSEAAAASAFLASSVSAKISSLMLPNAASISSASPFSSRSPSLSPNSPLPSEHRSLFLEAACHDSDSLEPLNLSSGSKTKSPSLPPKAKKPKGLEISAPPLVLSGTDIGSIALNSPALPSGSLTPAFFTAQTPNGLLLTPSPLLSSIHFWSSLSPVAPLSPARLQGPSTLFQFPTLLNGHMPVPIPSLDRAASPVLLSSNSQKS
Summed up: as §1

The next assay addresses T7, FEV (Homo sapiens, UniProt Q99581 1-238).
T7 sequence: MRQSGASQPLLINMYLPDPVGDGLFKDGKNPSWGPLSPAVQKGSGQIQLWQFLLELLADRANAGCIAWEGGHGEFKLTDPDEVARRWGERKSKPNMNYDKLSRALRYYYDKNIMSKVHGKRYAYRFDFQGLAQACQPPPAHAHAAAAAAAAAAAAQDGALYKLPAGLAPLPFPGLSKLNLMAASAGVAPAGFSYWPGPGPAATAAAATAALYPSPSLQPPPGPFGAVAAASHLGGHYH
Summed up: as §1

A further assay concerns the target ETV5 (Homo sapiens, UniProt P41161 1-510). Put shortly: as §1
In a further assay the target is T8, SPIC (Homo sapiens, UniProt Q8N5J4 1-248).
T8 sequence: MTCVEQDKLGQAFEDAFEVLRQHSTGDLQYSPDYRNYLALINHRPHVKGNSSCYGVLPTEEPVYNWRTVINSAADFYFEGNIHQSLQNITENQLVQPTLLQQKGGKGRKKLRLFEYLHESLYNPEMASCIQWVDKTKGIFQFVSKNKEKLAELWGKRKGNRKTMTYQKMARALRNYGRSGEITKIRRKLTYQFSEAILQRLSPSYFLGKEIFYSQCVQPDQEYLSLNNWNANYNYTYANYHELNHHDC
Summed up: as §1

A further assay addresses ELF4 (Homo sapiens, UniProt Q99607 1-663). Put shortly:
as §1

A further assay concerns the target T9, ELK4 (Homo sapiens, UniProt P28324-2 1-405).
T9 sequence: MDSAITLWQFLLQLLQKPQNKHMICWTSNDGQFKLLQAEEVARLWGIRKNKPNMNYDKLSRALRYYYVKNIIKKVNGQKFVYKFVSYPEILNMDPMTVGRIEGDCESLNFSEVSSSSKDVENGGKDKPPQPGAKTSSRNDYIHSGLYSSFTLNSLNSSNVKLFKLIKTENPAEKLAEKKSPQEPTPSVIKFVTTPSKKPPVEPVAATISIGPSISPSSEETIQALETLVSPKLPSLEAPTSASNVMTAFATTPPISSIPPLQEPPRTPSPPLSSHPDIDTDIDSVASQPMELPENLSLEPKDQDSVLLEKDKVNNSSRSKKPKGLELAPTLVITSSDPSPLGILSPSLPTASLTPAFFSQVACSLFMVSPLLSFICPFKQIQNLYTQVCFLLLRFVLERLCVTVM
Put shortly: as §1

A further assay has as its target T10, ETV2 (Homo sapiens, UniProt O00321 1-342).
T10 sequence: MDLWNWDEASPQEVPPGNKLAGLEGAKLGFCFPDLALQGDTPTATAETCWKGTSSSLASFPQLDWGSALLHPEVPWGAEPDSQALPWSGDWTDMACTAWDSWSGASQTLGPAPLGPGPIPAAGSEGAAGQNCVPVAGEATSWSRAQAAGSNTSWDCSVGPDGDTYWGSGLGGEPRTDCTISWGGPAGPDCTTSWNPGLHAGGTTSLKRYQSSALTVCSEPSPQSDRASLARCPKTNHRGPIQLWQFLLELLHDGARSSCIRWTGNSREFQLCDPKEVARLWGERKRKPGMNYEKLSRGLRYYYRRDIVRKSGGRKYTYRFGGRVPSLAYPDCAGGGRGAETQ
Put shortly:
as §1

Another assay has as its target T11, ELF3 (Homo sapiens, UniProt P78545 1-371).
T11 sequence: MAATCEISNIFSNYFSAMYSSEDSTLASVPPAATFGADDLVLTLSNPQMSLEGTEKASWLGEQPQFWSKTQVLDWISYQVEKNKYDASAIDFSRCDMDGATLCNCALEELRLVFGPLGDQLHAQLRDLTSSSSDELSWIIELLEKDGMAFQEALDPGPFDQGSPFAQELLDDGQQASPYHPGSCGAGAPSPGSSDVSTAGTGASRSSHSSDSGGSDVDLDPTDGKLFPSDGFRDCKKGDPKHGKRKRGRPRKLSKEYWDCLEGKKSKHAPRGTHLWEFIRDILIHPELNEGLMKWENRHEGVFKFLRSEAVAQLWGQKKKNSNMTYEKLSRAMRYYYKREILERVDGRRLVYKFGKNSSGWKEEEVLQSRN
Put shortly: as §1

The next assay deals with ETV1 (Homo sapiens, UniProt P50549 1-477). Put shortly: as §1
Chain of ETV1 (P50549 whole entry): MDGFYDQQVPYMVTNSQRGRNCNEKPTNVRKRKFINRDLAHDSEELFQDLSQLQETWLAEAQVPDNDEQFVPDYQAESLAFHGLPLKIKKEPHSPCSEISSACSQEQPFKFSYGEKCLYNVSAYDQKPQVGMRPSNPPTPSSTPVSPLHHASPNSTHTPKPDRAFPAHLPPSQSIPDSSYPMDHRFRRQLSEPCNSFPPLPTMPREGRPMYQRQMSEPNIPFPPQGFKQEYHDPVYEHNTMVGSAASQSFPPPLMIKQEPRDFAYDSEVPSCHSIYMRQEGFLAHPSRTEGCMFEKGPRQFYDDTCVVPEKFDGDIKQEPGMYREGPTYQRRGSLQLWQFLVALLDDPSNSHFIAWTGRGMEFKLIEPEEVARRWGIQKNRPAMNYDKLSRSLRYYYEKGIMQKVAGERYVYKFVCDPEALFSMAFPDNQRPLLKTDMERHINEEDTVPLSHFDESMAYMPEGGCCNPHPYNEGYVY

Chain of SPIB (Q01892 whole entry): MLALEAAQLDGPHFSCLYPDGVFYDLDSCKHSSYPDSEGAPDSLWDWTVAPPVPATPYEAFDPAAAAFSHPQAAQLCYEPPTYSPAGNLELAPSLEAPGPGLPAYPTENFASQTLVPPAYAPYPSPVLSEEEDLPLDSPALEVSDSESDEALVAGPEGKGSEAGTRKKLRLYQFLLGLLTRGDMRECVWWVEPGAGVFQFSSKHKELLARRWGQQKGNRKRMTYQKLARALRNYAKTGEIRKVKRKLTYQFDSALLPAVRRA
Chain of ELF1 (P32519 whole entry): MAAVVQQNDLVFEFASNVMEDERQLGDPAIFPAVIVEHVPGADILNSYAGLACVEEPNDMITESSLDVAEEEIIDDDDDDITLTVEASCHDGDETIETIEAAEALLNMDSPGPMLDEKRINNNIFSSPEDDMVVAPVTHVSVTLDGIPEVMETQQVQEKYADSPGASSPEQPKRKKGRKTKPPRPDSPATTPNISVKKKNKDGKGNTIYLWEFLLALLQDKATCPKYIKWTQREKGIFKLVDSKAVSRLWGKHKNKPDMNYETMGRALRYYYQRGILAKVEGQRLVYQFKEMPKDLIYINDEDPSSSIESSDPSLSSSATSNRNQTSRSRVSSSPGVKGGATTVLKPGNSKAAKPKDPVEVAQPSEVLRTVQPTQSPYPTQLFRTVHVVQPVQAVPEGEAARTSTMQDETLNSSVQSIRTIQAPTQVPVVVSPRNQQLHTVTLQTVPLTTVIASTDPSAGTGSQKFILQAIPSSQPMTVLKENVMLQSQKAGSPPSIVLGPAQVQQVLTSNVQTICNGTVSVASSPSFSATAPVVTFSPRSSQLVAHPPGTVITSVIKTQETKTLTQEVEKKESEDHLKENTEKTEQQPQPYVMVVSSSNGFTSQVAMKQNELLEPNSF
Chain of ETV5 (P41161 whole entry): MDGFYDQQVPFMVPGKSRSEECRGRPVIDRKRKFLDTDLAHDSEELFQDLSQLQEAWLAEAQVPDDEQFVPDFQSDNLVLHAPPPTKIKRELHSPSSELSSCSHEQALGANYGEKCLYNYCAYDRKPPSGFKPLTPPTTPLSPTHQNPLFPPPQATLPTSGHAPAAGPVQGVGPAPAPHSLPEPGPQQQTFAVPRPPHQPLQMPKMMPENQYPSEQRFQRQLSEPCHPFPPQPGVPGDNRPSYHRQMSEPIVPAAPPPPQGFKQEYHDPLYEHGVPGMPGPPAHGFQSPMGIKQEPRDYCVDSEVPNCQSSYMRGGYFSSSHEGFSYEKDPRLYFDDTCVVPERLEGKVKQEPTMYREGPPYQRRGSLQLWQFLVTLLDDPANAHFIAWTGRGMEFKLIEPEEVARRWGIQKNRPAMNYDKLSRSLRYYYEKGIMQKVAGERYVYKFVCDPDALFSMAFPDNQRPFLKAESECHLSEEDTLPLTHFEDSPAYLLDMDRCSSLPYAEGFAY
Chain of ELF4 (Q99607 whole entry): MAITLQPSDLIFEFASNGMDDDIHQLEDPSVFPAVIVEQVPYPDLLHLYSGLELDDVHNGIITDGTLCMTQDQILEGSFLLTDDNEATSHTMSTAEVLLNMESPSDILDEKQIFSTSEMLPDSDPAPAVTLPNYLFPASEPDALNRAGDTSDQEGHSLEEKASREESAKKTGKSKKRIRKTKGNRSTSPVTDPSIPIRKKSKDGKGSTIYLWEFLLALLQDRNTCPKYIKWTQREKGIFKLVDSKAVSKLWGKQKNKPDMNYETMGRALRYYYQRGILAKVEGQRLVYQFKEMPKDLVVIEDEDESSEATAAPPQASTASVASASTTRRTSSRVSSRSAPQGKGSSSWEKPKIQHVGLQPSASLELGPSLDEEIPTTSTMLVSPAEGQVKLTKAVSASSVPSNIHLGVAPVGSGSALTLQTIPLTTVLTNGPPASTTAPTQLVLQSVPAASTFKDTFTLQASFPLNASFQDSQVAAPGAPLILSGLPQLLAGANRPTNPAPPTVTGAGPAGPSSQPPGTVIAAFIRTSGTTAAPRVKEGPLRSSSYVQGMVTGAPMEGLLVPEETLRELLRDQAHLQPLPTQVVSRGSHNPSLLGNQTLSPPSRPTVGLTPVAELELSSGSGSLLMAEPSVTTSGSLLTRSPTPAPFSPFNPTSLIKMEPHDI

As for CACAAT, the binding signal with FLI1 was 1.12 fold enrichment (6-mer frequency, TF over GST control); with ELK1 it was 1.07 fold enrichment (6-mer frequency, TF over GST control); in the assay with GABPA it was 1.12 fold enrichment (6-mer frequency, TF over GST control); with ERG, 1.11 fold enrichment (6-mer frequency, TF over GST control); with ELF1, 1.17 fold enrichment (6-mer frequency, TF over GST control); in the assay with EHF, 1.07 fold enrichment (6-mer frequency, TF over GST control). The binding signal was 1.02 fold enrichment (6-mer frequency, TF over GST control) with SPI1; 1.16 fold enrichment (6-mer frequency, TF over GST control) in the assay with SPIB; 1.26 fold enrichment (6-mer frequency, TF over GST control) in the assay with ELK3; 1.06 fold enrichment (6-mer frequency, TF over GST control) in the assay with FEV; 1.1 fold enrichment (6-mer frequency, TF over GST control) with ETV5; 1.13 fold enrichment (6-mer frequency, TF over GST control) in the assay with SPIC. Moreover, the binding signal in the assay with ELF4 is 1.09 fold enrichment (6-mer frequency, TF over GST control); in the assay with ELK4, 1.12 fold enrichment (6-mer frequency, TF over GST control); with ETV2, 1.06 fold enrichment (6-mer frequency, TF over GST control); with ELF3, 1.19 fold enrichment (6-mer frequency, TF over GST control); with ETV1, 1.09 fold enrichment (6-mer frequency, TF over GST control).

As to GTTTTG, the binding signal was 1.19 fold enrichment (6-mer frequency, TF over GST control) with FLI1; 1.17 fold enrichment (6-mer frequency, TF over GST control) with ELK1; 1.2 fold enrichment (6-mer frequency, TF over GST control) with GABPA; 1.25 fold enrichment (6-mer frequency, TF over GST control) with ERG; 1.23 fold enrichment (6-mer frequency, TF over GST control) in the assay with ELF1; 1.15 fold enrichment (6-mer frequency, TF over GST control) with EHF. Besides, the binding signal was 1.2 fold enrichment (6-mer frequency, TF over GST control) with SPI1; 1.23 fold enrichment (6-mer frequency, TF over GST control) with SPIB; 1.11 fold enrichment (6-mer frequency, TF over GST control) with ELK3; 1.16 fold enrichment (6-mer frequency, TF over GST control) with FEV; 1.28 fold enrichment (6-mer frequency, TF over GST control) with ETV5; 1.34 fold enrichment (6-mer frequency, TF over GST control) with SPIC. For the same sequence, the binding signal with ELF4 is 1.18 fold enrichment (6-mer frequency, TF over GST control); in the assay with ELK4 it was 1.22 fold enrichment (6-mer frequency, TF over GST control); with ETV2, 1.26 fold enrichment (6-mer frequency, TF over GST control); in the assay with ELF3 it was 1.03 fold enrichment (6-mer frequency, TF over GST control); with ETV1 it was 1.25 fold enrichment (6-mer frequency, TF over GST control).
